Measurements from the supplement of paper PMC3334620.
The full ranking holds about 33,000 sequences; the median of “E-score (-0.5 to 0.5)” is about -0.021, and the highest 2% start at about 0.32. This excerpt belongs to a sample that is enriched for the highest values.

Target: T1, Zap1 (UniProt P47043)
T1 sequence: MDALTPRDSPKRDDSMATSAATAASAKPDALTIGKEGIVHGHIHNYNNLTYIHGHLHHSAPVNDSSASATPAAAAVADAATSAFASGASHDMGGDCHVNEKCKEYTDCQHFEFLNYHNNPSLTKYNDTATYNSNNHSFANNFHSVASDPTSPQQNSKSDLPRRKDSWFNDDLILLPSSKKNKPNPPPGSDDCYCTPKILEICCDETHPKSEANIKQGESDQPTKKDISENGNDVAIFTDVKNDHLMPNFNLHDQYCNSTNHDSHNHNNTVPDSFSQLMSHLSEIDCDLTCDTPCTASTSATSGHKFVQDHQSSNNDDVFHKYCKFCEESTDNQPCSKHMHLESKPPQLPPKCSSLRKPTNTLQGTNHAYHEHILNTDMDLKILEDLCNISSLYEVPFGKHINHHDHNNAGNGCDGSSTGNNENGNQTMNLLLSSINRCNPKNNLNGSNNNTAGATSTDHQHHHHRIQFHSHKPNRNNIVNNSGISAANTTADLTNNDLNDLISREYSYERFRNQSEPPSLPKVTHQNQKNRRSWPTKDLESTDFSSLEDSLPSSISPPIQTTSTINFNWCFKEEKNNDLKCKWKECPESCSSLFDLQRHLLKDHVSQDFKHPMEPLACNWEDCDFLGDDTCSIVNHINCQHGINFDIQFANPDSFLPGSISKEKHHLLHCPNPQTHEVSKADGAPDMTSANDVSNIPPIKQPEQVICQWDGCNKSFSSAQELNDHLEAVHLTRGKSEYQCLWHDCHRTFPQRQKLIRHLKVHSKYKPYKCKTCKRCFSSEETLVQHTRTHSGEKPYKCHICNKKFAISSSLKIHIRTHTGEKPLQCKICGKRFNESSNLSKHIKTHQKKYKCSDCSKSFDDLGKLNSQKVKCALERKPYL
Assay: PBM E-score (8-mer binding enrichment) (E-score (-0.5 to 0.5)); higher = stronger / more preferred TF binding
Conditions: protein concentration: 200 nM; construct: GST-full length
Procedure: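 Universal 'all 10-mer' protein binding microarrays (Agilent AMADID 015681) probed with GST-tagged S. cerevisiae TFs (full-length or DBD) made by in vitro transcription/translation (PURExpress), about 100-200 nM. Bound TF was detected with fluorescent anti-GST. Each ungapped 8-mer (which stands for itself and its reverse complement) is scored by the PBM enrichment score (E-score), a modified Wilcoxon-Mann-Whitney statistic from -0.5 to +0.5, computed with the Universal PBM Analysis Suite. Scale: above 0.35 generally sequence-specific binding.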

Sequence | PBM E-score
ATGGGTCG | 0.0454
GTTGGCCA | -0.015
CGTGAAGC | -0.326
GGACCCTA | 0.159
TGTTAAAA | 0.0204
GCTTAACA | -0.0361
TATCCGGA | 0.0937
AACCATGA | 0.357
ATGGGTTG | 0.234
CGTGGTTC | 0.185
AACTGTTC | -0.0321
AAGACCCG | 0.0601
AACAGCAA | -0.0172
AACTACCT | 0.286
CCTCTCAC | -0.0256
CAGTGACG | -0.0109
AGGGGTTC | 0.173
AGGTCAGA | 0.149
GAATAACA | 0.181
GGATAACA | -0.0812
AGGTCATG | 0.416
AACCTTCA | 0.368
ACCAAGGG | 0.178
TCCAAGAA | -0.0864
GACAGCCA | -0.146

Sequence | PBM E-score
AGTAACCA | 0.387
GCATCTTA | -0.0867
AACCACCA | 0.273
ATGGGGCG | -0.129
GTAGGGTA | 0.429
GGGACCCA | 0.198
AAAGGTCG | 0.323
AGGGTTTG | 0.292
AAGCACGT | -0.3
AACGTTAC | 0.111
CTCGATCC | -0.0316
CGGGATCC | -0.0153
ACGTTACG | 0.0601
GAAACCGC | 0.15
CATCTCTC | -0.0882
GAGGGTTA | 0.45
ATGAATGG | 0.203
AGTAGTTA | 0.11
AACCTTTC | 0.324
CCCAACCA | 0.123
TAGGTTCA | 0.175
GCAGTTAC | 0.109
ACCTTAAG | 0.269
CACTGTAA | 0.0817
GATGACCC | 0.403

Sequence | PBM E-score
GCTGGTGA | 0.0777
AAAACCGT | 0.173
CTTGGTTA | 0.334
ACTACCCC | 0.215
GCCTAACC | 0.125
CCTCTTGA | 0.148
GTTATAAC | 0.401
TACAACAA | 0.276
CGGGTTGA | 0.24
CAAGGTCG | 0.263
GGGTTACA | 0.468
CGTTACCA | 0.31
CAAGTGTA | -0.0404
AAACCATA | 0.202
ACAAAAAT | 0.234
CAGTGCAA | -0.0222
GTAAAAGA | 0.0206
CCATTGAA | 0.174
CCGGTAAC | 0.316
GTGCTGAA | -0.117
GCTGTGGA | -0.0748
GGAACCGA | -0.0122
ATGTGAAG | -0.00714
CAGCCCAG | -0.177
CACTGGTC | -0.0725

Sequence | PBM E-score
ACCATTCT | 0.0676
CTGTTACC | 0.248
CGATAACA | 0.131
AGTGGTCA | 0.197
CTTGACCC | 0.311
GTCCCCCA | -0.185
AGGTTATC | 0.463
GGTAGTTA | 0.339
ATCCAACA | 0.0629
AGTACCTA | 0.299
AAGCAATG | 0.0748
GGTGTCAC | 0.0261
AACGAGAG | -0.138
GAGGTTGA | -0.00385
GCCTTTGA | 0.0766
ACGCAACC | 0.316
AAGTACCA | 0.211
GCCGCGAA | -0.0427
CTTACTTC | 0.00964
GAACCATA | 0.206
AGCAAGCA | -0.167
CACTACCC | 0.367
AGGTTAGC | 0.23
CTTGTTGA | 0.124
AATAACGG | 0.169

Sequence | PBM E-score
CTAGTCTA | -0.0327
ACCCTGCC | 0.186
CCTGACCG | 0.0354
CAACCCCC | -0.212
GCTTCAGA | -0.167
GACAACTC | -0.0129
CCTAACCC | 0.264
GCTGAGAA | -0.156
GCATAGAC | -0.117
AGGTGGGC | -0.0375
ACCCTAAC | 0.414
CGCTACGA | -0.0679
CCCCAGGG | 0.319
GCGGGTCC | -0.0967
AGCAGTAT | 0.0154
ACAACCTC | 0.31
GATAACTA | 0.231
GACCTAGC | -0.0032
ATAGGTGA | 0.0727
ACGTCGCA | -0.0322
CAGTAACG | 0.0273
TAACCTCA | 0.418
ACCAGCGC | -0.0562
GGTTGTTA | 0.355
ACTGTCGA | -0.0508

Sequence | PBM E-score
AGAGGGTC | 0.213
AGAGCAAG | -0.196
TACCTCCA | 0.303
AGTTGCGA | 0.16
GGCATGTA | -0.0887
GCATAGGA | -0.135
CTGTAAAC | 0.16
AAGCTATT | -0.138
ACCGCACT | 0.109
AACGGTTA | 0.397
GTATCCAA | 0.0926
GCTAATCC | -0.0663
AACCTCCA | 0.0742
AACCGCGA | 0.367
ATAGGTTA | 0.46
AACCTTTG | 0.377
ACCAGTTA | 0.206
ACGCGAAG | 0.0536
CTTCCCAA | -0.213
AACCCAAG | 0.346
TATATATA | 0.37
GCAACCAC | 0.269
CGCCAATC | -0.11
CACAGAGA | -0.0512
GGTTGTAC | 0.336

Sequence | PBM E-score
CTCGTCAC | 0.099
ACAAGGGT | 0.387
AGTTAAGA | 0.00562
ACAACCCG | 0.398
GAAGGAGA | -0.122
ACCTAGGA | 0.159
AATAACCC | 0.466
CAGGTACA | 0.101
AATAGACG | -0.163
ACTACCTC | 0.356
AAGGTTCT | 0.327
CCAGTGTA | -0.00071
AGCCGCTC | -0.0957
AGCAATGC | -0.0926
GTTGAAGA | -0.0696
AACCCAAC | 0.282
GGTAACCA | 0.461
AATAACAA | 0.0521
GTACTGAA | 0.317
GAAGGTGC | 0.0253
ACGTCTAG | -0.0284
CATAACGG | -0.0515
CCGTAACC | 0.471
